# Pol kappa inh: qHTS for Inhibitors of Polymerase Kappa; DNA polymerase kappa (Homo sapiens), Q9UBT6; purified Pol kappa, fluorescent DNA synthesis assay, 10 min; Potency, µM (titrated, usually from 107 µM), for inactives: top-dose activity, negative = inhibition, actives largely listed as inhibitors; 0.53% of 400,000 active; also: % is scaled to controls: 0 for no effect and ±100 for the full control effect
#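 Fluorescent qHTS in 1536-well format: enzyme (10 nM) and compound sat 15 min at room temperature before 50 nM substrate (final) was added. Signal taken at 0 and 10 min; no-enzyme buffer wells were negative controls.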
# Pol beta inh: qHTS Assay for Inhibitors of DNA Polymerase Beta. P06746. Pol beta primer extension/strand displacement, fluorescence kinetic. Potency, µM (doses to about 114 µM), inactives show top-dose activity change, negative = inhibition, actives largely listed as inhibitors. 1.3% of 340,000 active. AID 485314, 2010; also: % is scaled to controls: 0 for no effect and ±100 for the full control effect
#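 Human Pol beta at 10 nM; strand-displacement substrate 50 nM final. Compound exposure 15 min at room temperature before start, reaction 10 min at room temperature.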
# FEN1 inhibitor: qHTS Assay for the Inhibitors of Human Flap endonuclease 1 (FEN1); 0.35% of 390,000 active; P39748; AID 588795, 2011; Recombinant FEN1 flap cleavage, fluorescence, 15 min; Potency, µM (titrated, usually from 114 µM), without a hit: at the top dose activity change, negative = inhibition, usual class: inhibitors; also: % is scaled to controls: 0 for no effect and ±100 for the full control effect; nearly all actives have a fitted effect of over 65% in size
#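 FEN1 at 10 nM, compound pretreatment for 15 min (room temperature), 50 nM final substrate to initiate; endpoint reads at 0 and 15 min; DMSO-only plates used as vehicle background.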
# WRN helicase inh-1: qHTS for Inhibitors of WRN Helicase; Bifunctional 3'-5' exonuclease/ATP-dependent helicase WRN (Homo sapiens), Q14191; WRN helicase unwinding, fluorescent forked duplex, kinetic; Potency, µM (highest dose often 114 µM), for inactives: at the highest dose activity change, negative = inhibition, most hits filed as inhibitors; 0.46% of 360,000 active; AID 651768, 2012; also: % is scaled to controls: 0 for no effect and ±100 for the full control effect; nearly all actives have a fitted effect of over 55% in size
#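 Kinetic red-fluorescence monitoring (525/598 nm) tracks WRN helicase activity after 100 nM fluorophore-quencher forked duplex and 2 mM ATP are added to 20 nM enzyme pretreated 15 min at room temperature with compound.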
# POLH inh: qHTS for Inhibitors of Polymerase Eta; DNA polymerase eta (Homo sapiens), Q9Y253; recombinant Pol eta, fluorescent DNA replication assay; Potency, µM (series often up to 114 µM), without a hit: top-dose activity change, negative = inhibition, hits mostly inhibitors; 1.2% of 390,000 active; AID 588591, 2011; also: % is scaled to controls: 0 for no effect and ±100 for the full control effect
#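 Pol eta at 10 nM preincubated with compounds 15 min at room temperature; reaction started with fluorescent substrate (50 nM final) and read kinetically at 0 and 10 min.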
# Pol iota inh: qHTS for Inhibitors of Polymerase Iota. DNA polymerase iota (Homo sapiens), Q9UNA4. Pol iota fluorescent replication assay, 10 min. Potency, µM (highest dose often 115 µM), inactives show at the top dose activity, negative = inhibition, usual class: inhibitors. 1% of 390,000 active. AID 588590, 2011
#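 Pol iota at 10 nM preincubated 15 min with compounds at room temperature; reaction started with fluorescent substrate, 50 nM final. Fluorescence read kinetically at 0 and 10 min; buffer-only wells as negative control.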
# WRN helicase inh-2: qHTS for Inhibitors of WRN Helicase: Confirmatory Assay for Cherry-picked Compounds; shares compounds with WRN helicase inh-1; WRN helicase DNA unwinding, fluorescence kinetic; Potency, µM (series often up to 57.1 µM), without a hit: top-dose activity, negative = inhibition, most hits filed as inhibitors; 63% of 610 active; AID 720497, 2013; also: nearly all actives have a fitted effect of over 65% in size
# TO DNA binding: qHTS for Inhibitors of WRN Helicase: Thiazole Orange DNA Binding Counterscreen; thiazole orange DNA binding displacement, fluorescence; shares compounds with WRN helicase inh-1; Potency, µM (doses to about 57.1 µM), for inactives: at the highest dose activity change, negative = inhibition, usual class: inhibitors; 10% of 610 active; AID 720499, 2013;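 also: drop in dye fluorescence marks compound binding to DNA; % is scaled to controls: 0 for no effect and ±100 for the full control effect; nearly all actives have a fitted effect of over 60% in size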
# BLM helicase inh: qHTS for Inhibitors of WRN Helicase: BLM Helicase Counterscreen for WRN Inhibitors. Recombinant BLM helicase DNA unwinding, red fluorescence. Potency, µM (series often up to 57.1 µM), for inactives: at the highest dose activity change, negative = inhibition, usual class: inhibitors. shares compounds with WRN helicase inh-1. 60% of 610 active; also: nearly all actives have a fitted effect of over 60% in size
# The depositor's hits bear a star; ? = inconclusive; nt = no result shown; [ ] = dose if it differs, or a comment. Most compounds without a hit are left out; they make up all but 2.4% or so of the library. Calls follow the shape of the dose curve; as a rule, active = well fitted curve in the direction sought with a large enough effect; inconclusive = small, poorly fitted or top-dose-only effect, or another doubt; inactive = no such curve, though single readings can be large; an effect the other way counts as inactive or inconclusive. Potency is read from the fitted curve at half-maximal effect.
SMILES,Pol kappa inh,Pol beta inh,FEN1 inhibitor,WRN helicase inh-1,POLH inh,Pol iota inh,WRN helicase inh-2,TO DNA binding,BLM helicase inh
COc1ccc(C2CC(c3ccccc3)Oc3cc(OC)c(OC)c(OC)c32)cc1 (stereo unspecified),0%,nt,-21%,nt,nt,-3%,nt,nt,nt
O=C(O)COc1ccccc1/C=N/NC(=O)c1cc(-c2ccc(Cl)cc2)nc2ccccc12,-1%,-6%,?,?,?,-18%,?,?,27µM*
O=C(NCc1ccc(F)cc1)c1ccc(CS(=O)(=O)c2ccc(Cl)cc2)o1,1%[60.1 µM],?,-9%,nt,-11%,-1%,nt,nt,nt
O=C1OC(c2ccc3ccccc3c2O)(c2ccc3ccccc3c2O)c2ccccc21,?,nt,?,?,25µM*,?,?,24µM*,-29%
CC(=O)Nc1ccc(OCC(O)CN2CCN(c3cc(Cl)ccc3C)CC2)cc1 (stereo unspecified),0%,6%,-6%,-9%,-10%,7%,nt,nt,nt
Cc1ccc(NC(=O)CSc2nnc(Cc3cccn3C)n2-c2ccc(F)cc2)cc1,3%,27%,-17%,-2%,-11%,-13%,nt,nt,nt
CC(C)Cc1ccc(C(C)/C=C2/CCC(CN3CCCCC3)C2=O)cc1 (stereo unspecified),-13%,nt,-20%,35µM*,22µM*,?,-27%,-6%,?
Cc1ccccc1Nc1nnc(-c2ccc(C)c(S(=O)(=O)N3CCCCC3)c2)c2ccccc12,-11%,-21%,-11%,nt,-13%,-1%,nt,nt,nt
CCC1CC=CC2C1C(=O)N(Cc1ccccc1)C2c1ccc2ccccc2c1 (stereo unspecified),0%,nt,-18%,nt,nt,3%,nt,nt,nt
N#CCC(=O)Nc1ccc(C(=O)OCC(=O)NNC(=O)c2ccc(Cl)cc2)cc1,-12%,nt,?,?,?,?,?,30µM*,?
Cc1cc(NC(=O)C2CCCN(S(=O)(=O)c3cn(C)cn3)C2)ccc1Br (stereo unspecified),-12%[60.1 µM],2%,19%,nt,-10%,33%,nt,nt,nt
COc1ccc(-c2noc(-c3ccc(N4CCCCC4)c([N+](=O)[O-])c3)n2)cc1,-3%,10%,-10%,nt,-10%,-6%,nt,nt,nt
O=[N+]([O-])c1cccnc1S(=O)(=O)c1ccccc1,-4%,13%,12%,-29%,-2%,27%,nt,nt,nt
COc1cc2ncnc(N3CCN(C(=O)Nc4ccc(Oc5ccccc5)cc4)CC3)c2cc1OC,-18%,nt,-1%,nt,nt,16%,nt,nt,nt
COc1cc(/C=N/Nc2nnc3c(n2)[nH]c2ccccc23)ccc1O,-6%,?,-11%,?,?,40µM*,?,-14%,?
Cc1c(O)ccc(/C=N/Nc2nc(-c3cccnc3)nc3ccccc23)c1O,?,3%,?,?,?,-17%,?,27µM*,?
Cc1ccc(-n2nnc(-c3nsc(NC(=O)c4ccccc4)n3)c2C)cc1,-7%[60.1 µM],2%,1%,nt,?,?,nt,nt,nt
CC(C)c1ccc(Cn2ccc3c4c(N)nc(NC5CC5)nc4ccc32)cc1,-14%[19.4 µM],nt,nt,nt,nt,nt,nt,nt,nt

# Screens as filed in PubChem.
